# Compounds without any hit were thinned out: in the full panel of roughly 83,000, 20% have a hit.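 Cell lines were cultured in 96-well plates, exposed to a single compound concentration, and assessed for percent growth 48 hours later.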 A number with no mark means an inactive call. The source made the active and inactive calls. The calls were made as follows: active = growth percent below 10; inactive = the rest.
# Legend:
# Test in all cases: NCI-60 one-dose screen, 48 h (100 = growth as untreated, 0 = no growth, -100 = all killed)
# Details in all cases: 10 µM
# NCI-H23 lung = system: NCI-H23 lung
# NCI-H226 lung = system: NCI-H226 lung
# HOP-62 NSCLC = system: HOP-62 NSCLC
# NCI-H460 lung = system: NCI-H460 lung
# NCI-H522 lung = system: NCI-H522 lung
# A549/ATCC NSCLC = system: A549/ATCC NSCLC
# 786-0 renal = system: 786-0 renal
# COLO 205 colon = system: COLO 205 colon
# DU-145 prostate = system: DU-145 prostate
# K-562 leukemia = system: K-562 leukemia
# MALME-3M melanoma = system: MALME-3M melanoma
# MDA-MB-231 breast = system: MDA-MB-231 breast
# RXF 393 renal = system: RXF 393 renal
# SF-268 CNS = system: SF-268 CNS
# SF-295 CNS = system: SF-295 CNS
# SF-539 CNS = system: SF-539 CNS
# UACC-257 melanoma = system: UACC-257 melanoma
# M14 melanoma = system: M14 melanoma
# HCT-15 colon = system: HCT-15 colon
SMILES,growth (NCI-H23 lung),growth (NCI-H226 lung) [%],growth (HOP-62 NSCLC),growth (NCI-H460 lung),growth (NCI-H522 lung),growth (A549/ATCC NSCLC),growth (786-0 renal) [%],growth (COLO 205 colon),growth (DU-145 prostate),growth (K-562 leukemia),growth (MALME-3M melanoma) [%],growth (MDA-MB-231 breast) [%],growth (RXF 393 renal),growth (SF-268 CNS) [%],growth (SF-295 CNS),growth (SF-539 CNS),growth (UACC-257 melanoma) [%],growth (M14 melanoma),growth (HCT-15 colon) [%]
COc1cccc(NC(=O)c2sc3nc4c(cc3c2N)C(O)CCC4)c1 (configuration not stated),33.1%,66.9,32.6%,10.2%,-10.5% (active),22.3%,43.5,-7.73% (active),-10.9% (active),7.8% (active),81.3,23.9,-0.406% (active),30.6,5.44% (active),-17.6% (active),55,11.8%,19.4
Nc1ccc2c(c1)C1(CCC2)NC(=O)NC1=O (configuration not stated),103%,92.1,101%,103%,98.6%,99.5%,100,105%,114%,95.8%,101,101,96.1%,100,108%,93%,,100%,92.7
Cc1ccc(NC(=O)Nc2cccnc2)cc1NC(=O)Nc1cccnc1,88.4%,95.3,117%,85.9%,-37.3% (active),30.8%,94.8,118%,98.2%,57.4%,102,92.8,82.7%,96.8,77.9%,87.5%,10.9,91.6%,84
COc1ccc2c(c1)-c1c(c3cc(OC)ccc3n(CCN(C)C)c1=O)C2=O,7.11% (active),22,15.3%,-4.73% (active),-11.5% (active),-18.7% (active),32.3,14.7%,5.1% (active),18.6%,,36.7,25.2%,22.1,7.07% (active),37.7%,18.4,24%,21.9
COc1cc(-c2cc(C(=O)N3CCN(C(=O)c4ccccc4NCc4cccs4)CC3)nc3cc(-c4ccccc4)nn23)cc(OC)c1OC,85.6%,78.7,87.5%,38.4%,18.6%,50.7%,85.2,56.1%,81.7%,31.4%,,90.1,62.3%,90.8,105%,98.5%,76.4,70.9%,55.4
O=[P@@]1(c2ccccc2)O[C@H](COCc2ccccc2)[C@@H](OCc2ccccc2)[C@H](OCc2ccccc2)[C@H]1O,64.4%,59,7.83% (active),74.7%,42.2%,83.3%,65.3,118%,90.6%,93.9%,109,73.2,50%,43.6,-24.9% (active),58.1%,88.4,102%,94.2
COc1ccc(/C(=C2\O[C@@H]([C@H]3COC(C)(C)O3)[C@H]3OC(C)(C)O[C@@H]23)c2cc(OC)c(OC)c(OC)c2)cc1O,72.3%,108,48.5%,79.4%,43.4%,84.2%,101,121%,34.8%,24.3%,,43.9,81.9%,36.3,85.2%,9.85% (active),107,7.95% (active),26.9
Cc1nc2c(c(=O)[nH]1)OCN(Cc1ccccc1)C2,100%,103,107%,110%,111%,112%,101,112%,108%,88%,87,107,118%,103,107%,109%,97.8,101%,99.4
O=c1[nH]c(-c2ccc(Cl)cc2)nc2sc3c(c12)CCCC3,86.1%,78.1,55.7%,52.2%,82.4%,95.8%,95.7,109%,63.9%,69.5%,108,97.8,89.1%,50.7,32.9%,72.1%,103,68.2%,81.1
